Compounds with a hit are over-represented: about 2.5% of the library has one in this group of screens.
Akt phos inh: blocks phosphorylation of Akt; Neuro2A IGF-stimulated pAkt S473 HTRF, 20 min; stronger effect = lower value; activity change, % for hits at 50 µM; 360,000 compounds, 0.32% hits; in the data active means activity change below about -80%; inconclusive means mostly about -51% to -80%
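Neuro2A cells (4,500/well, DMEM with 0.5% FBS) were treated with compound at a single 50 µM final concentration, stimulated with 6 nM IGF for 20 min at 37 °C, and lysed. Phospho-Akt Ser473 was read by HTRF as 665/615 ratio ×10^4.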
CCT chaperon mod: cytosolic chaperonin activity modulation. purified chaperonin ATPase assay, HTRF ADP detection, 30 min. activity change, % (test concentration not listed), hits read low. 360,000 compounds, 0.3% hits. AID 651819; in the data active means activity change below about -30%
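TRiC (40 or 20 nM final, by batch activity) in 30 mM Tris pH 7.4, 100 mM KCl, 5 mM MgCl2, 1 mM DTT was treated with compound at 76 uM single dose, then 10 uM ATP, 30 min at 37 °C. ADP was read by HTRF Transcreener.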
Anesthetic bind: binds horse apoferritin like a general anesthetic | P02791 | apoferritin/1-aminoanthracene competitive binding, fluorescence | Potency, µM (top dose mostly 77.5 µM), most hits filed as inhibitors | 350,000 compounds, 0.074% hits | AID 485281; further: nearly all actives have a fitted effect of over 20% in size
Target sequence (P02791 2-175 limits assumed): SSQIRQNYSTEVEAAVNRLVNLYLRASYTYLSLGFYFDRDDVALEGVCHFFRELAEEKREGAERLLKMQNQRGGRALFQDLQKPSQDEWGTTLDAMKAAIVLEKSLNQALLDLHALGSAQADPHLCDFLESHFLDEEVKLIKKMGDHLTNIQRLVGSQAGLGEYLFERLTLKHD
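Apoferritin-based anesthetic binding model; compound displacement of fluorescent 1-AMA measured as endpoint fluorescence after 10 minutes at room temperature, scaled to free-ligand and complex controls.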
TDP-43 yeast inh: rescues yeast growth from TDP-43 toxicity | TDP-43 expressing yeast growth rescue, BacTiter-Glo, 24 h | 410,000 compounds, 1.8% hits | Potency, µM (titrated, usually from 46.1 µM), most hits filed as activators | AID 652104; further: nearly all actives have a fitted effect of over 50% in size
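In this qHTS, compounds that restore growth of yeast expressing TDP-43 appear as activators. Cells (OD600=0.02, galactose medium, raffinose-pregrown) are incubated with compound 24 hr at 30 deg C and growth is quantified by BacTiter-Glo.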
aSyn yeast inh: alpha-synuclein toxicity inhibition in yeast; Yeast expressing alpha-synuclein, growth rescue, BacTiter-Glo, 24 h; Potency, µM (doses to about 46.1 µM), actives largely listed as activators; 370,000 compounds, 0.14% hits; AID 652106; further: nearly all actives have a fitted effect of over 65% in size
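Rescue of yeast growth: cells expressing toxic alpha-synuclein, induced in galactose at OD600 0.02, incubated with compound 24 h at 30 C. ATP luminescence quantified growth; inhibitors of toxicity appear as activators.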
Mito fusion yeast: inhibitors of mitochondrial division or activators of mitochondrial fusion; S. cerevisiae fusion-defective mutant growth rescue, CellTiterGlo 48 h; 320,000 compounds, 0.23% hits; Potency, µM (titrated, usually from 46.1 µM), actives largely listed as activators; further: nearly all actives have a fitted effect of over 45% in size
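Luminescent cell viability in 1536-well qHTS format served as the measure of rescued growth in ts fusion-mutant S. cerevisiae cultured on non-fermentable YPEG for 48 hours at 37C.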
Numbers stand for hits; n = inactive; u = inconclusive; x = not tested or not shown; [ ] = dose if it differs, or a comment. Unless noted, the call rests on the fitted dose curve; in most records, active means well fitted curve in the direction sought with a large enough effect; inconclusive means small, poorly fitted or top-dose-only effect, or another doubt; inactive means no such curve, though single readings can be large; an effect the other way counts as inactive or inconclusive.

SMILES	Akt phos inh	CCT chaperon mod	Anesthetic bind	TDP-43 yeast inh	aSyn yeast inh	Mito fusion yeast
CCN(CC)C(=O)c1sc(NC(=O)Cc2ccccc2)c(C#N)c1C	-115%	n	n	n	n	n
CCn1c2ccccc2c(=O)c2ccccc21	n	n	n	13µM	n	n
CC(C)(C)c1ccc(S(=O)(=O)Nc2ccc(C(O)(C(F)(F)F)C(F)(F)F)cc2)cc1	n	n	x	35.5µM	n	x
Clc1ccc(OCc2nn3c(C4CCCCC4)nnc3s2)cc1	n	n	n	20µM	n	n
O=C(COC(=O)c1ccc(F)cc1Cl)NC1CC1	n	-50	x	n	n	x
Cc1cc2oc(=O)cc(Cn3ncc(Cl)c(Cl)c3=O)c2cc1Cl	n	-48	n	n	n	n
COC(=O)c1ccc(N2C(=O)CC(N(C)Cc3ccccc3)C2=O)cc1 (centres undefined)	x	n	n	7.08µM	n	n
COc1ccc(/C=C/C(=O)NC(=S)NNC(=O)Cc2cccs2)cc1	x	n	n	u	n	n
O=[N+]([O-])c1ccc(N2CCCC2)cc1N1CCCC1	n	n	u	16µM	n	n
Cc1ccc(C2=CC(=O)C[C@H](c3ccc(Cl)cc3)C2)cc1	n	n	x	16µM	n	u
COc1ccc(N2CCN(C(=O)c3ccc(COc4ccc([N+](=O)[O-])cc4)o3)CC2)cc1	n	n	u	11µM	n	n
CC(=O)Sc1nc(-c2ccccc2)[nH]c1S(=O)(=O)c1ccc(C)cc1	n	n	n	u	n	n
Fc1ccc(CN2CCCCCC2)c(F)c1	n	n	n	n	n	n
CCc1ccc(-n2c(SCc3c(C)noc3C)nnc2-c2ccncc2)cc1	n	n	n	n	n	n
NC1CCc2ccccc21 (centres undefined)	x	x	x	x	n	x
COc1ccccc1N1CCN(C(=O)Cn2cnc3onc(-c4ccc(F)cc4)c3c2=O)CC1	x	x	n	u	u	x
Nc1ccc2nc(CN3CCOCC3)[nH]c2c1	n	-36	n	n	n	n
Cc1ccc(Cl)cc1NC(=O)Cn1cc(S(=O)(=O)Cc2ccccc2Cl)c2ccccc21	x	x	n	n	x	x
C1CCC(Nc2nnnn2C2CCCCC2)CC1	-104.1%	n	n	n	n	n
O=C(COC(=O)/C=C/c1ccc(Cl)c(Cl)c1)NC1CC1	n	n	x	10µM	n	x
CC1(C(=O)NC(=S)N(CCC#N)c2ccccc2)CC1(Cl)Cl (centres undefined)	n	n	n	n	n	n
C/C(=N\O)c1cc(Cl)cc(Cl)c1O	n	n	n	14µM	u	n
CCSc1ncc(Cl)c(C(=O)N2CCN(c3ccc(OC)cc3)CC2)n1	x	x	n	n	x	x
O=C(c1ccc(Cl)cc1)c1cc(-c2ccccn2)c(N2CCOCC2)s1	n	n	n	14.1µM	n	n
CCOC(=O)Cc1csc(NC(=O)COc2ccc(OC)cc2)n1	n	n	n	13µM	n	n
SMILES	Akt phos inh	CCT chaperon mod	Anesthetic bind	TDP-43 yeast inh	aSyn yeast inh	Mito fusion yeast
Cc1cc(C)cc(C(=O)N2CCCCCC2)c1	n	n	12.6µM	n	n	n
CCC(Sc1nc2ccncc2[nH]1)C(=O)Nc1cc(C)ccc1C (centres undefined)	x	x	n	n	x	x
CC1(C)N([O-])C(c2cccs2)=C[N+]1=O	-124%	n	n	n	n	n
COc1cc(NC(=O)C(c2ccccc2)c2ccccc2)c(C(=O)O)cc1OC	n	n	n	22.4µM	n	n
Cc1cc2c([nH]c3ccccc32)c2c1OC(C)(C)C=C2	n	n	n	28.2µM	n	n
COc1cccc(OCCSc2nnc3sc4ccccc4n23)c1	-112%	n	n	u	n	n
COc1ccc([C@H]2CC(=O)C=C(c3ccc4ncccc4c3)C2)cc1	n	n	x	u	n	n
O=C(Nc1nc(-c2cccs2)c(-c2ccccc2)s1)c1ccco1	n	n	n	12.6µM	n	n
CCC1CCc2nc3sc(C(=O)Nc4ccc(C)cc4C)c(N)c3cc2C1 (centres undefined)	x	x	n	n	x	x
OC[C@@H]1OC(O)[C@H](O)[C@H](O)[C@H]1O (some centres undefined)	x	x	n	x	x	x
O=C(Nc1cc(Cl)ccc1-n1cncn1)c1cc(F)c(F)c(F)c1F	n	n	x	22.4µM	n	u
CN(C)c1ccc(C=O)c(F)c1	x	x	x	x	n	x
COc1ccc(-c2cc3ccc(O)c(CN4CCCC4)c3oc2=O)cc1OC	x	x	n	n	x	x
COc1ccc(CNCCC(c2ccc3c(c2)OCO3)c2ccccc2OC)cc1 (centres undefined)	x	x	n	n	x	x
CCOC(=O)c1cccc(NC(=O)c2ncoc2-c2ccco2)c1	x	x	n	n	x	x
CC(=O)c1ccc(N2CCN(C(=O)CCn3cnc4onc(-c5ccc(F)cc5)c4c3=O)CC2)cc1	x	x	n	n	x	x
Cc1cccc(-n2c(SCCC(=O)O)nnc2-c2cccs2)c1C	-115%	n	n	n	n	n
Cc1[nH]c(=O)[nH]c(=O)c1S(=O)(=O)N1CCCC(C(=O)N2CCN(c3ccccc3Cl)CC2)C1 (centres undefined)	-124%	n	n	n	n	n
CC[C@@]1(c2ccccc2)C(=O)N(C(=O)OC)N1C(=O)OC	n	n	n	n	n	n
COC(=O)CC1Oc2ccc(C)cc2-n2cc(-c3ccc(F)cc3)nc21 (centres undefined)	x	x	n	n	x	x
CCN(CC)c1ccc(-c2nnc(SCC(=O)NCc3ccco3)n2C)cc1	x	x	x	x	n	x
CCOC(=O)c1c(C2COc3ccccc3O2)csc1N (centres undefined)	n	-41	u	u	n	n
COc1ccc(OC)c(CNc2ccc([N+](=O)[O-])cc2C)c1	n	n	u	u	n	n
CC(C)C[C@H](NC(=O)[C@H](Cc1cnc[nH]1)NC(=O)[C@@H](N)Cc1cnc[nH]1)C(=O)NCC(=O)NCC(=O)N[C@@H](C)C(=O)N[C@@H](CCCCN)C(=O)N[C@@H](CCC(N)=O)C(=O)N[C@@H](C)C(=O)NCC(=O)N[C@@H](CC(=O)O)C(=O)N[C@H](C(=O)O)C(C)C	x	x	n	x	x	x
Cc1ccc(C2CN(C)C3(C(=O)Nc4ccccc43)C23COc2ccccc2C3=O)cc1 (centres undefined)	n	n	n	3.55µM	n	n
SMILES	Akt phos inh	CCT chaperon mod	Anesthetic bind	TDP-43 yeast inh	aSyn yeast inh	Mito fusion yeast
CC(C)c1nc2sc3c(=O)[nH]c(=S)[nH]c3c2c2c1CCCC2	n	n	n	n	n	n
O=C(Cc1ccccc1)N1CCc2ccccc21	n	n	8.9µM	n	n	n
COc1ccc(S(=O)(=O)N2CCN(c3nc(-c4cccs4)nc4ccccc34)CC2)cc1OC	x	x	x	x	n	x
Cc1cccc(CSCCNC(=O)CSCc2ccc([N+](=O)[O-])cc2)c1	n	n	u	17.8µM	n	n
O=C(CN1CCN(Cc2ccc(F)cc2)C1=O)NCc1ccccc1	x	x	n	n	x	x
COC(=O)N/N=C/c1cc(Br)ccc1O	n	n	n	n	n	n
O=C(CC(NC(=O)c1ccccc1)c1ccccc1)OCc1nc(-c2cccc(Cl)c2)no1 (centres undefined)	x	x	x	x	n	x
Cn1ncc(C(=O)Nc2ccc(OC(F)(F)F)cc2)c1-n1cccc1	n	n	n	13µM	n	n
